# Assay outcomes deposited in PubChem BioAssay by National Center for Advancing Translational Sciences (NCATS).
# The list is not random: actives were taken first. Their share in the collection is about 15%.
# Pf growth 48h: P. falciparum growth inhibition at 48 hours (one generation). P. falciparum luciferase growth in erythrocytes, 48 h. Potency, µM (top dose mostly 28.7 µM), inactives show top-dose activity change, negative = inhibition, most hits filed as inhibitors. hit rate 5.9% among 310,000; also: potency is read from the fitted curve at half-maximal effect; % is scaled to controls: 0 for no effect and ±100 for the full control effect
#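 Luciferase-expressing P. falciparum in infected erythrocytes (2% hematocrit, 0.1% parasitemia final) in RPMI 1640/0.5% Albumax were exposed to compound for 48 hours at 37 C, 5% CO2; growth read as luminescence.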
# HCMV inh: inhibitors of human cytomegalovirus | HFF cells, HCMV-luciferase reporter, 72 h; stronger effect = lower value | activity change, negative = inhibition, % at 57.5 µM | hit rate 4.5% among 410,000 | AID 1259415; in the data active = activity change below about -60%; inconclusive = no clear call, values can overlap the other calls; inactive = above about -39%; also: % is scaled to controls: 0 for no effect and ±100 for the full control effect
#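 Inhibition of viral replication was scored as loss of reporter luminescence in HFFs infected with HCMV-luciferase (MOI 1 PFU/cell) for 72 h; compounds tested at 2 doses, normalized to buffer and Salinomycin controls.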
# HCV inhibitor: blocks hepatitis C virus | Huh7.5.1 HCVcc-Cre infection, luciferase reporter, 44 h | Potency, µM (highest dose often 41.8 µM), for the others: at the top dose activity change, negative = inhibition, most hits filed as inhibitors | hit rate 3.4% among 340,000 | AID 651820; also: potency is read from the fitted curve at half-maximal effect; % is scaled to controls: 0 for no effect and ±100 for the full control effect
#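 Cells (1,000/well) were plated 4 h before compound, then infected with HCVcc-Cre virus (~0.5 moi). After 44 h further culture, infection was read as luciferase luminescence following a 15 min substrate incubation at room temperature.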
# Sm TGR block: inhibitors of Schistosoma mansoni thioredoxin glutathione reductase. AID 485364. Potency, µM (top dose mostly 114 µM), for inactives: at the highest dose activity change, negative = inhibition, usual class: inhibitors. Q962Y6. purified TGR, DTNB reduction, TNB absorbance 405 nm. hit rate 3% among 360,000; also: potency is read from the fitted curve at half-maximal effect; % is scaled to controls: 0 for no effect and ±100 for the full control effect; nearly all actives have a fitted effect of over 60% in size
#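 Kinetic colorimetric format: TGR-catalysed, NADPH-driven DTNB reduction monitored via TNB absorbance. Enzyme dispensed at 20 nM; compound exposure 15 min at room temperature before reaction start.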
# Pf growth 96h: P. falciparum growth inhibition at 96 hour, primary screen for plastid delayed-death inhibitors; P. falciparum luciferase reporter growth, 96 h; Potency, µM (top dose mostly 28.7 µM), inactives show at the top dose activity change, negative = inhibition, actives largely listed as inhibitors; hit rate 6.9% among 320,000; also: potency is read from the fitted curve at half-maximal effect; % is scaled to controls: 0 for no effect and ±100 for the full control effect
#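 Luminescence readout: decreased luciferase signal marks inhibited growth of reporter-expressing P. falciparum in infected red cells (2% hematocrit, 0.05% parasitemia final), exposed to compound two generations (96 h, 37 C, 5% CO2).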
# SARS PLpro yeast: blocks SARS-CoV papain-like protease in a yeast assay; AID 485353; Potency, µM (top dose mostly 32.9 µM), inactives show at the top dose activity, positive = growth rescue, usual class: activators; hit rate 0.19% among 330,000; S. cerevisiae expressing SARS-CoV PLpro, growth rescue; calls by dose curve; also: potency is read from the fitted curve at half-maximal effect; 0% is about no effect; nearly all actives have a fitted effect of over 55% in size
# An asterisk follows results filed as active; ? = inconclusive; . = not tested or not shown; [ ] = dose if it differs, or a comment. Unless noted, calls follow the shape of the dose curve; as a rule, active = well fitted curve in the direction sought with a large enough effect; inconclusive = small, poorly fitted or top-dose-only effect, or another doubt; inactive = no such curve, though single readings can be large; an effect the other way counts as inactive or inconclusive.
SMILES,Pf growth 48h,HCMV inh,HCV inhibitor,Sm TGR block,Pf growth 96h,SARS PLpro yeast
CC1CCC(NC(=O)CN2C(=O)C3CCCN3c3ncc(Cl)cc32)CC1 (centres undefined),3.7µM*,.,?,-32%,.,-2%
O=C(Cn1cc(C(F)(F)F)ccc1=O)Nc1ccccc1,56%,4,5%,0%,72%,-1%
COc1cc(CN(C)C(C)C(=O)Nc2ccc([N+](=O)[O-])cc2Cl)ccc1OC(F)F (centres undefined),13µM*,-20,?,-4%,?,27%
COc1cccc(CNC(=O)Cn2ccc3cc(S(=O)(=O)N4CCCCCC4)ccc32)c1,-30%,-32,13µM*,-1%,-22%,1%
CN(C1CCCCC1)S(=O)(=O)c1ccc2c(c1)c(=O)c(C(=O)NCc1ccccc1Cl)cn2C,.,-20,.,6%,.,.
CCOC(=O)Cn1nnnc1CN(Cc1cccs1)Cc1cc2cc(C)cc(C)c2[nH]c1=O,.,12,-5%,7%,10µM*,7%
CCOC(=O)C1(Cc2ccc(Cl)cc2)CCN(C(=O)c2sc(C)nc2C)CC1,?,-76*,11µM*,0%,?,0%
CN(C)S(=O)(=O)c1ccc(C(=O)NCC[N+]2(C)CCCCCC2)o1,?,8,-3%,10%,9.3µM*,-1%
O=C1N=C2N(CCN3CCCCC3)c3ccccc3N2/C1=C\c1ccc([N+](=O)[O-])o1,-13%,.,.,-33%[57.1 µM],32%,1%
CCOc1ccc(C(=O)NC(=S)Nc2ccc(N3CCC(C)CC3)cc2)cc1[N+](=O)[O-],-13%,41,?,-14%,118%,16%
Cc1ccc(C)n1-c1nnc(N2CCCC(C(=O)NCc3ccc(F)cc3)C2)s1 (centres undefined),.,-17,.,?,.,.
Cc1cc(C(=O)O)cc(S(=O)(=O)Nc2ccccc2C(=O)NC2CC2)c1C,18%,-8,10%,2%,69%,-3%
OC(CNCc1cccc(Br)c1)c1ccccc1 (centres undefined),3.7µM*,2,10%,.,10µM*,1%
Cc1cc(C(=O)Nc2ccc(Nc3ccccc3)cc2)ccc1[N+](=O)[O-],-26%,-21,11µM*,-1%,12µM*,13%
Cc1cc(C)cc(OCC(=O)NNC(=O)c2ccccn2)c1,5.2µM*,-97*,?,-1%,3.3µM*,-2%
CN(C)C(=O)CNc1ccn2nc(-c3cccc(Cl)c3)cc2n1,.,5,.,.,.,.
O=C(CN1CCN(S(=O)(=O)c2ccc(Cl)cc2)CC1)NC1CC1,6%,12,-1%,-17%,28%,1%
Cc1ccc(S(=O)(=O)c2nnn3c2nc(N(C)Cc2ccccc2)c2cc(Cl)ccc23)cc1C,.,7,.,-2%,.,.
CS(=O)(=O)N1N=C(c2ccco2)CC1c1cccc([N+](=O)[O-])c1 (centres undefined),-13%,-31,-1%,45µM*,-10%,1%
O=C(CNC(=O)c1cccc(Cl)c1)NCCCSc1ccccc1,2%,-28,6%,-1%,1%,-4%
COc1cccc(CNCCc2ccc3c(c2)OCO3)c1OC,-12%,-22,4%,40µM*,?,2%
CCOC(=O)c1c(-c2ccc(C)cc2)csc1NC(=O)c1cc(-c2ccc(OC)cc2)on1,.,1,.,2%,.,.
COC(=O)C1=C(c2cccc(OCc3ccccc3)c2)C[C@@H]2CC[C@H]1N2C(=O)NCc1ccccc1,13µM*,-30,?,0%,?,4%
O=S(=O)(c1ccc(N2CCCC2)cc1)C(F)(F)F,21%,-29,?,2%,.,-1%
COc1ccc(/C=C/C(=O)c2ccc3ccccc3c2O)cc1CN1CCOCC1,-13%,-21,-20%,5%,12µM*,-16%
SMILES,Pf growth 48h,HCMV inh,HCV inhibitor,Sm TGR block,Pf growth 96h,SARS PLpro yeast
O=C(Cc1sc(-c2ccccc2)nc1-c1ccccc1)Nc1ccc(Cl)cc1,.,-76*,-2%,19%,?,-3%
CCOc1ccc(CCNC(=O)c2cccc(-n3cnnn3)c2)cc1OCC,?,0,?,-17%,?,-4%
CCCCNC(=O)CSc1nc2ccc(Nc3nc(N4CCOCC4)nc(N4CCOCC4)n3)cc2s1,?,?,?,3%,8.3µM*,1%
COc1ccc(N2CCN(C(c3cccs3)C(C)NC(=O)C(=O)N3CCCCC3)CC2)cc1 (centres undefined),?,0,-3%,-8%,12µM*,7%
COc1cc(C2C(=O)N(C3CCCCC3)CC(=O)N2CCC2=CCCCC2)ccc1OC(C)C (centres undefined),.,-13,.,-10%,.,.
COc1ccc(C2NCc3ccc4c(c3-n3cccc32)OCO4)cc1O (centres undefined),6.6µM*,.,0.56µM*,-24%,.,-10%
COC(=O)N/N=C/c1cc(N=Nc2ccccc2Cl)ccc1O,?,29,?,-1%,7.4µM*,-2%
COc1ccc(C2CC3(CC(C)(C)NC(SC)=N3)Oc3cc(O)cc(C)c32)cc1 (centres undefined),?,-76*,13µM*,-8%,0%,-10%
CC1CCN(c2c(NCc3ccc(C(=O)N(C)C4CCCCC4)cc3)c(=O)c2=O)CC1,8.3µM*,-11,-5%,7%,-19%,0%
O=C1CC(Nc2ccc(N3CCOCC3)cc2)C(=O)N1CCc1ccccc1 (centres undefined),.,43,16%,-28%,2%,11%
CCOc1ccc(OC(=O)c2cn(-c3ccc(C)cc3)c(=O)c3ccccc23)cc1,.,7,.,?,.,.
Cc1cc(NC(=O)C(C)(C)Oc2ccc(Cl)cc2)cc(-c2nc3ncccc3o2)c1O,.,0,.,1%,.,.
S=C(NCc1ccccc1)NN1CCOCC1,1%,11,20%,-1%,0%,-1%
Cc1c(CNCCCc2ccccc2)c(C(=O)O)c(C)n1Cc1ccc(Cl)cc1,.,-9,.,-18%,.,.
CC1(C(=O)Nc2ccc3c(c2)OCCO3)CSCC(=O)N1Cc1ccco1 (centres undefined),.,128,.,.,.,.
Cc1ccc(C)c(NC(=O)CN(C)C(=O)c2ccccc2Cc2ccccc2)c1,?,-18,1%,6%,?,4%
CCN1/C(=C/C=C/c2oc3ccc(-c4ccccc4)cc3[n+]2CC)Oc2ccc(-c3ccccc3)cc21,0.93µM*,-97*,0.89µM*,40µM*,-22%,-4%
CCOC(=O)c1[nH]c(C)c(CCC(=O)Nc2ccc(N(CC)CC)cc2C)c1C,.,-12,.,-4%,.,.
COc1cc(Cl)c(C)cc1NC(=O)CCn1c(=O)c2cccn2c2cccnc21,.,-34,.,-3%,.,.
CCc1nn(CC(=O)N2CCC(C)CC2)c(=O)c2cc3occc3n12,.,-11,.,5%,.,.
Cc1ccc([N+](=O)[O-])c2cccnc12,14%,-4,9%,-35%,38%,-4%
